Measured values published in PubChem BioAssay AID1159580 (chemical genetic matrix, 2015).
Hit rate of the full screen: of about 5,500 compounds, about 2,000 (36%) were called active. Another 18% or so got no clear call; they are omitted. No stated cut-off is given here; in the data, active means normalized growth mostly below about 0.91 (no sharp cut-off); inconclusive means no clear call, values can overlap the other calls; inactive means mostly above about 0.92. The list shows a part of the results.

Assay: chemical genetic growth profiling, strain panel (AID 1159580);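 further: tested at 20 µM; growth read once vehicle control cultures reached saturation at 30 °C; 1 = growth at the plate median or of vehicle wells; lower values mean less growth of the strain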
Conditions: S. cerevisiae deletion strains, growth OD

Measured: normalized growth

CCC1OC(=O)[C@H](C)C(=O)[C@H](C)[C@@H](OC2O[C@H](C)C[C@H](N(C)C)[C@H]2O)[C@](C)(OC)C2(CCCn3cnc(-c4cccnc4)c3)C[C@@H](C)C(=O)[C@H](C)[C@H]3N(C2)C(=O)O[C@]13C (stereo partly drawn)
inactive: locus YAL013W, strain DEP1, active compounds read low 1 | locus YAL021C, strain ccr4, active compounds read low 0.973 | locus YAL026C, strain drs2, active compounds read low 0.976 | locus YAL030W, strain snc1, active compounds read low 0.981 | locus YBL061C, strain skt5, active compounds read low 0.98 | locus YBR009C, strain hhf1, active compounds read low 0.962 | locus YBR021W, strain FUR4, active compounds read low 1 | locus YBR023C, strain chs3, active compounds read low 0.998 | locus YBR171W, strain sec66, active compounds read low 0.984 | locus YBR229C, strain ROT2, active compounds read low 1 | locus YBR231C, strain swc5, active compounds read low 0.984 | locus YBR279W, strain paf1, active compounds read low 0.996 | locus YCL011C, strain gbp2, active compounds read low 0.981 | locus YCL016C, strain dcc1, active compounds read low 0.975 | locus YCL029C, strain bik1, active compounds read low 1 | locus YCL069W, strain vba3, active compounds read low 0.979 | locus YCR088W, strain abp1, active compounds read low 0.979 | locus YDL005C, strain med2, active compounds read low 0.989 | locus YDL035C, strain GPR1, active compounds read low 1.01 | locus YDL040C, strain nat1, active compounds read low 0.982 | locus YDL074C, strain BRE1, active compounds read low 1.02 | locus YDL101C, strain DUN1, active compounds read low 1.01 | locus YDL134C, strain PPH21, active compounds read low 1.01 | locus YDL185W, strain tfp1, active compounds read low 1.01 | locus YDL192W, strain arf1, active compounds read low 1.01 | locus YDR001C, strain nth1, active compounds read low 0.983 | locus YDR069C, strain doa4, active compounds read low 0.996 | locus YDR101C, strain arx1, active compounds read low 0.985 | locus YDR137W, strain rgp1, active compounds read low 0.937 | locus YDR150W, strain NUM1, active compounds read low 1.01 | locus YDR159W, strain sac3, active compounds read low 0.96 | locus YDR162C, strain NBP2, active compounds read low 1.02 | locus YDR195W, strain ref2 0.968 | locus YDR297W, strain sur2, active compounds read low 0.982 | locus YDR318W, strain mcm21, active compounds read low 1 | locus YDR334W, strain swr1, active compounds read low 0.977 | locus YDR335W, strain msn5, active compounds read low 0.976 | locus YDR388W, active compounds read low 1.01 | locus YDR392W, strain spt3, active compounds read low 0.936 | locus YDR502C, strain sam2, active compounds read low 0.991 | locus YEL003W, strain gim4, active compounds read low 0.958 | locus YEL037C, strain rad23, active compounds read low 0.975 | locus YEL061C, strain CIN8 (second series), active compounds read low 0.983 | locus YEL061C, strain CIN8, active compounds read low 1 | locus YER015W, strain faa2, active compounds read low 0.987 | locus YER016W, strain bim1, active compounds read low 0.992 | locus YER110C, active compounds read low 0.993 | locus YER111C, strain swi4, active compounds read low 0.964 | locus YER155C, strain BEM2 (second series), active compounds read low 1.02 | locus YER155C, strain BEM2, active compounds read low 1.01 | locus YER167W, strain BCK2, active compounds read low 1.01 | locus YFR010W, strain ubp6, active compounds read low 0.995 | locus YGL078C, strain dbp3, active compounds read low 1.01 | locus YGL086W, strain mad1, active compounds read low 0.995 | locus YGL167C, strain pmr1, active compounds read low 0.986 | locus YGL173C, strain kem1, active compounds read low 0.975 | locus YGL227W, strain vid30, active compounds read low 0.978 | locus YGL240W, strain doc1, active compounds read low 0.994 | locus YGL248W, strain PDE1, active compounds read low 1 | locus YGL253W, strain hxk2, active compounds read low 0.965 | locus YGR078C, strain PAC10, active compounds read low 1.03 | locus YGR135W, strain pre9, active compounds read low 0.993 | locus YGR229C, strain SMI1, active compounds read low 1.01 | locus YGR252W, strain gcn5, active compounds read low 0.965 | locus YHR013C, strain ard1, active compounds read low 0.96 | locus YHR027C, strain rpn1, active compounds read low 0.99 | locus YHR030C, strain SLT2, active compounds read low 0.999 | locus YHR079C, strain IRE1 (second series), active compounds read low 0.991 | locus YHR094C, strain hxt1, active compounds read low 1 | locus YHR129C, strain ARP1, active compounds read low 1 | locus YHR142W, strain chs7, active compounds read low 0.973 | locus YHR200W, strain rpn10, active compounds read low 1 | locus YIL066C, strain RNR3, active compounds read low 1.01 | locus YIL073C, strain SPO22, active compounds read low 0.991 | locus YIL125W, strain kgd1, active compounds read low 1 | locus YIR030C, strain dcg1, active compounds read low 0.999 | locus YJL092W, strain hpr5, active compounds read low 0.979 | locus YJL095W, strain BCK1 (second series), active compounds read low 0.995 | locus YJL095W, strain BCK1, active compounds read low 1 | locus YJL115W, strain asf1, active compounds read low 0.973 | locus YJL129C, strain trk1, active compounds read low 1.01 | locus YJL134W, strain LCB3, active compounds read low 1.01 | locus YJL154C, strain vps35, active compounds read low 0.977 | locus YJL164C, strain tpk1, active compounds read low 0.977 | locus YJL166W, strain qcr8, active compounds read low 0.998 | locus YJL168C, strain set2, active compounds read low 0.999 | locus YJL187C, strain SWE1 (second series), active compounds read low 0.999 | locus YJL187C, strain SWE1, active compounds read low 0.984
